Reference: PubChem BioAssay (Tox21)
Records with an inconclusive call do not appear. The source made the active and inactive calls. Calls follow the shape of the dose curve; as a rule, active = well fitted curve in the direction sought with a large enough effect in the repeat runs; inconclusive = weak or mixed curves; inactive = no such curve, though single readings can be large; an effect the other way counts as inactive or inconclusive.

What was measured:
[1] = Caspase-3/7 induction in HepG2 cells by small molecules, qHTS assay (AID 1346978); also: nearly all actives have a fitted effect of over 15% in size; also: potency is read from the fitted curve at half-maximal effect
Outline: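 Caspase-3/7 induction was measured by Caspase-Glo 3/7 luminescence (30 min, room temperature) after a 17 hr compound exposure of wild-type HepG2 cells seeded at 2,000 per well and pre-incubated 5 hr.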

[2] = Caspase-3/7 induction in CHO-K1 cells by small molecules, qHTS cell viability counter screen (AID 1346979); also: nearly all actives have a fitted effect of over 35% in size; also: potency is read from the fitted curve at half-maximal effect
Outline: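 Multiplexed with Caspase-Glo 3/7 in CHO-K1 cells, this counter screen added CellTiter-Fluor after 16hr of compound exposure and recorded fluorescence 1hr later.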

[3] = Caspase-3/7 induction in CHO-K1 cells by small molecules, qHTS assay (AID 1346980); also: nearly all actives have a fitted effect of over 15% in size
Outline: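 Luminescent Caspase-Glo 3/7 read (30min, room temperature) quantified apoptosis induction. Cells were wild-type CHO-K1, treated with compound for 17hr at 37 C and 5% CO2.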

[4] = Caspase-3/7 induction in HepG2 cells by small molecules, qHTS cell viability counter screen (AID 1346981); also: nearly all actives have a fitted effect of over 30% in size; also: potency is read from the fitted curve at half-maximal effect
Outline: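 HepG2, WT, 2,000 cells/well; 5 hr pre-incubation 37 C/5% CO2; compound pin-transferred from DMSO; 16 hr exposure; CellTiter-Fluor, 1 hr; fluorescence read.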

[5] = target: Nuclear receptor subfamily 1 group I member 2 (Homo sapiens) (UniProt O75469); assay: Human pregnane X receptor (PXR) small molecule agonists, qHTS assay (AID 1346982); also: nearly all actives have a fitted effect of over 35% in size; also: potency is read from the fitted curve at half-maximal effect
Sequence of Nuclear receptor subfamily 1 group I member 2 (Homo sapiens) (O75469 whole entry, looked up): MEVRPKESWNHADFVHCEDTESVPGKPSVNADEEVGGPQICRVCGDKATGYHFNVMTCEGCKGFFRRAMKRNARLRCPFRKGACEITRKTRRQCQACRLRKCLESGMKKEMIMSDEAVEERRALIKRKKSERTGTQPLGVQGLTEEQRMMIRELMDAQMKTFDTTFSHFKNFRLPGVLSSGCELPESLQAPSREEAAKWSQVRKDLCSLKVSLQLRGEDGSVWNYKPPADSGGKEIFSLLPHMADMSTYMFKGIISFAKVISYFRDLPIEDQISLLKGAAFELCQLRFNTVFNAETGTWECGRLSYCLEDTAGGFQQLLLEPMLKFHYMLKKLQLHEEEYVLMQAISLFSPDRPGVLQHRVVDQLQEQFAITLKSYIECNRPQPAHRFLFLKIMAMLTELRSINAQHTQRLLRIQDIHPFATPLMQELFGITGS
Outline: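 Luciferase signal from ONE-Glo (30 min, room temperature) measured activation of hPXR-driven CYP3A4 reporter expression in PXR-Luc HepG2 cells treated with compounds for 24 hr at 37 C.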

[6] = target: Nuclear receptor subfamily 1 group I member 2 (Rattus norvegicus) (UniProt Q9R1A7); assay: Rat pregnane X receptor (rPXR) activation by small molecules, qHTS assay (AID 1346983); conditions: rPXR luciferase reporter cells, One-Glo luminescence, 24 h; max activation: active compounds read high; also: nearly all actives have a fitted effect of over 20% in size; also: potency is read from the fitted curve at half-maximal effect
Sequence of Nuclear receptor subfamily 1 group I member 2 (Rattus norvegicus) (Q9R1A7 whole entry, looked up): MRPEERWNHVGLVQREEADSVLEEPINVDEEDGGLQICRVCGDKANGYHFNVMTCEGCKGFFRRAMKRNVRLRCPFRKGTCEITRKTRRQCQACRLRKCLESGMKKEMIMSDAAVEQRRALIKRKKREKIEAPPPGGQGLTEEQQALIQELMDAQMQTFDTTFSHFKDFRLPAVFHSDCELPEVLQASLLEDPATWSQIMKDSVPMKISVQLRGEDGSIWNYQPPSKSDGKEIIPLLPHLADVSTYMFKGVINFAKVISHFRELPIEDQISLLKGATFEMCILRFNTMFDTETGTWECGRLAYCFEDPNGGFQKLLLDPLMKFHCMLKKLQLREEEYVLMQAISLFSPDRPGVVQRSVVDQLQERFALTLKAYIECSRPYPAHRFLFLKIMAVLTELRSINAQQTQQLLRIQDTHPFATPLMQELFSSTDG
Outline: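 Luminescent readout (One-Glo luciferase, 30 min room temperature) followed 24 hr compound treatment at 37 C of rPXR cells plated 2,000 per well and preincubated 5hr; qHTS format with compounds delivered in DMSO.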

[7] = target: Nuclear receptor subfamily 1 group I member 2 (Homo sapiens) (UniProt O75469); assay: CYP3A4 induction through human pregnane X receptor (PXR) by small molecules, qHTS assay (AID 1346984); also: nearly all actives have a fitted effect of over 40% in size
Outline: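 Luminescence readout: luciferase signal after One-Glo (30 min, room temperature), following 3 h at 37C with 3uM final Luciferin-IPA P450 substrate. Cells were DPX-2 (HepG2, PXR/CYP3A4-luc co-transfected) dosed for 24 h.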

[8] = target: Nuclear receptor subfamily 1 group I member 2 (Homo sapiens) (UniProt O75469); assay: Human pregnane X receptor (PXR) activation by small molecules, qHTS assay (AID 1346985); also: nearly all actives have a fitted effect of over 40% in size; also: potency is read from the fitted curve at half-maximal effect
Outline: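 DPX-2 cells (HepG2 co-transfected with a PXR response element and a CYP3A4-promoter luciferase construct) were seeded at 2,000 per well, rested 5 hr at 37C, then exposed to DMSO-dissolved compounds for 24 hr. Activation was read as luciferase luminescence.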

[9] = target: Cytochrome P450 2C19 (Homo sapiens) (UniProt P33261); assay: Cytochrome P450 Family 2 Subfamily C Member 19 (CYP2C19) small molecule antagonists: luciferase reporter qHTS assay (AID 1671197); also: nearly all actives have a fitted effect of over 65% in size; also: potency is read from the fitted curve at half-maximal effect
Sequence of Cytochrome P450 2C19 (Homo sapiens) (P33261 whole entry, looked up): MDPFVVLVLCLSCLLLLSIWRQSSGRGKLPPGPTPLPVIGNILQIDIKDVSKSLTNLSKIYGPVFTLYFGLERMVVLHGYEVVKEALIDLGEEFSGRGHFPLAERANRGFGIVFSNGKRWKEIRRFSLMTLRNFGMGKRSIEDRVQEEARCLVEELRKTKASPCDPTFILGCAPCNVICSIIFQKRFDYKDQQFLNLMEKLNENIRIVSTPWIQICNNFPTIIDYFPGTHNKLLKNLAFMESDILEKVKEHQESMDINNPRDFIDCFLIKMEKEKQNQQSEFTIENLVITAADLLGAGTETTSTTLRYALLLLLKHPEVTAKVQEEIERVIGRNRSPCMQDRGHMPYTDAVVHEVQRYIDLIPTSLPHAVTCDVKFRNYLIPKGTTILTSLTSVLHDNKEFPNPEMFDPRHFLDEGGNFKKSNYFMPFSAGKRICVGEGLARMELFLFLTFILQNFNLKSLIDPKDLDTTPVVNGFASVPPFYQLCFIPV
Outline: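 Enzyme-substrate mix with proluciferin substrate (P450-Glo CYP2C19 system) preincubated with compounds 10 min at room temperature; NADPH regeneration solution added, 37C for 1 h; detection reagent stops reaction, luminescence read after 20 min. Ketoconazole positive control.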

[10] = target: Cytochrome P450 2C9 (Homo sapiens) (UniProt P11712); assay: Cytochrome P450 Family 2 Subfamily C Member 9 (CYP2C9) small molecule antagonists: luciferase reporter qHTS assay (AID 1671198); also: nearly all actives have a fitted effect of over 50% in size; also: potency is read from the fitted curve at half-maximal effect
Sequence of Cytochrome P450 2C9 (Homo sapiens) (P11712 whole entry, looked up): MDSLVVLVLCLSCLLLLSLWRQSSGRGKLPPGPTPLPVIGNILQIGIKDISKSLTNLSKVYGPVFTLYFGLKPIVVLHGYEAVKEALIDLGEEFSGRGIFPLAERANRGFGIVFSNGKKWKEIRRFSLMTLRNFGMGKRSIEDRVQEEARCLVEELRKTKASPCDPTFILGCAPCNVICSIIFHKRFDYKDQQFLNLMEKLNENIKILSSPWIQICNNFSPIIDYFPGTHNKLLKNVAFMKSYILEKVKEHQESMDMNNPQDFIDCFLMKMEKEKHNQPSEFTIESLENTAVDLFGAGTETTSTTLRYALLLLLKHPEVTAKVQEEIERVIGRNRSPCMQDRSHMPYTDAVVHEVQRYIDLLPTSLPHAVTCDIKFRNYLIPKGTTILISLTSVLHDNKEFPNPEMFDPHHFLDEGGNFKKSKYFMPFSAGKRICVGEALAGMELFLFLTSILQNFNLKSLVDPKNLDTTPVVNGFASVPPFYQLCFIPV
Outline: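 Enzyme-substrate mix preincubated with compound 10 min at room temperature; reaction started with NADPH regeneration solution, 1 h 37C. Luminescent luciferin product read after 20 min detection reagent.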

[11] = target: Cytochrome P450 1A2 (Homo sapiens) (UniProt P05177); assay: Cytochrome P450 Family 1 Subfamily A Member 2 (CYP1A2) small molecule antagonists: luciferase reporter qHTS assay (AID 1671199); also: nearly all actives have a fitted effect of over 50% in size; also: potency is read from the fitted curve at half-maximal effect
Sequence of Cytochrome P450 1A2 (Homo sapiens) (P05177 whole entry, looked up): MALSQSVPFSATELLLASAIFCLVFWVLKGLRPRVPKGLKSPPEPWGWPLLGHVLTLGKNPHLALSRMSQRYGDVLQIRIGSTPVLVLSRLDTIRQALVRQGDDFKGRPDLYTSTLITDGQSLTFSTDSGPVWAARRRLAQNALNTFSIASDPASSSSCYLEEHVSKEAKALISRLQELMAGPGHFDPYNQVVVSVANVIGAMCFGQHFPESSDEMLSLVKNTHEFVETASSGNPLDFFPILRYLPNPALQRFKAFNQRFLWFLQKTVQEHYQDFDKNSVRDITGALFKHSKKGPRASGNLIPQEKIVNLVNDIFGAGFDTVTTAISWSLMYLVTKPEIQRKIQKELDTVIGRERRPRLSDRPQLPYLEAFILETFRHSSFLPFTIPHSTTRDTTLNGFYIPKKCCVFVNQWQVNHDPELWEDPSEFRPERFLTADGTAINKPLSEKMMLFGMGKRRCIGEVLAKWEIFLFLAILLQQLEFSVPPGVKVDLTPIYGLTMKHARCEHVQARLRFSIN
Outline: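 P450-Glo CYP1A2, 1536-well qHTS: enzyme/proluciferin substrate + cpd (DMSO), 10 min RT; NADPH regen, 1 h RT; detection reagent, 20 min; luminescence, RLU.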

[12] = target: Voltage-gated inwardly rectifying potassium channel KCNH2 (Homo sapiens) (UniProt Q12809); assay: Human Ether-a-go-go-Related Gene (hERG) channel small molecule antagonists: fluorescence cell-based qHTS assay (AID 1671200); also: nearly all actives have a fitted effect of over 50% in size; also: potency is read from the fitted curve at half-maximal effect
Sequence of Voltage-gated inwardly rectifying potassium channel KCNH2 (Homo sapiens) (Q12809 whole entry, looked up): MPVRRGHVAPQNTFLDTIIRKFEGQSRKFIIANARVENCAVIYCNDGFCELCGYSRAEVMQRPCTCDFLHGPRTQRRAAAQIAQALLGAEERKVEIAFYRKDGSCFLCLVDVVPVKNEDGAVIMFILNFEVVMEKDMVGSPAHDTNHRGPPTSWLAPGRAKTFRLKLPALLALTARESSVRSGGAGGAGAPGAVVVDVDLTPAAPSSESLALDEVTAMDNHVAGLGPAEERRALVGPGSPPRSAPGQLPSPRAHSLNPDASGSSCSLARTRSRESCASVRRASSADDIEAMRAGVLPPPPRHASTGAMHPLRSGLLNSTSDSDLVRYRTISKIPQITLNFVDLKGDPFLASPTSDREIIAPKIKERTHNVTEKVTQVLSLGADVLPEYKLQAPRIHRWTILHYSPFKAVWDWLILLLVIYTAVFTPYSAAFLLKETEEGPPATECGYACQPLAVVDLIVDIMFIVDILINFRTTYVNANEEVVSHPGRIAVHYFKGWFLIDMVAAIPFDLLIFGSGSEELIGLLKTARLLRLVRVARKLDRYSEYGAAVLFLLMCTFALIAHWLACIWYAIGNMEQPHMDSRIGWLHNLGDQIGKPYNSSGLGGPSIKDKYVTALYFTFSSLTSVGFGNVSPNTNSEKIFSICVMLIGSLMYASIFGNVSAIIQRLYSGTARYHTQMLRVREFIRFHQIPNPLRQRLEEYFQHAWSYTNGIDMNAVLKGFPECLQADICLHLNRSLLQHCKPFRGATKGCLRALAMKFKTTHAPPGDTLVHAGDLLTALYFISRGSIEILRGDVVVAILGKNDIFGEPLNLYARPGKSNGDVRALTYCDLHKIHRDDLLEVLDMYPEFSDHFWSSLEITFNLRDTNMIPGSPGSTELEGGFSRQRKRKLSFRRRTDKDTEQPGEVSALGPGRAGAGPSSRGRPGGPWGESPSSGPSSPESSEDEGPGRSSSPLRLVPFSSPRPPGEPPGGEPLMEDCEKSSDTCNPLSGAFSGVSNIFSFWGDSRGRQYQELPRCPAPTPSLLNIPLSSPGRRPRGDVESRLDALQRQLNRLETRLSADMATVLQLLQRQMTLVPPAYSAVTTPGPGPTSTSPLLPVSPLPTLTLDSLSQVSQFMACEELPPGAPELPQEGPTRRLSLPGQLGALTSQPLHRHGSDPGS
Outline: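 Cell line hERG-U2OS; dye FluxOR II, 1 h RT dark; Tl+ stimulus; ex 480/em 540 nm, read each second for 2 min.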

[13] = Human pregnane X receptor (PXR) small molecule agonists, qHTS cell viability counter screen (AID 1346977); also: nearly all actives have a fitted effect of over 50% in size; also: potency is read from the fitted curve at half-maximal effect
Outline: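 After a 5hr pre-incubation, PXR-Luc HepG2 cells received compounds plus positive control in DMSO and were kept 24hr at 37C. Cell viability was quantified by fluorescence from CellTiter-Fluor added for the final hour.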

[14] = target: Cytochrome P450 2D6 (Homo sapiens) (UniProt P10635); assay: Cytochrome P450 Family 2 Subfamily D Member 6 (CYP2D6) small molecule antagonists: luciferase reporter qHTS assay (AID 1671196); also: nearly all actives have a fitted effect of over 50% in size; also: potency is read from the fitted curve at half-maximal effect
Sequence of Cytochrome P450 2D6 (Homo sapiens) (P10635 whole entry, looked up): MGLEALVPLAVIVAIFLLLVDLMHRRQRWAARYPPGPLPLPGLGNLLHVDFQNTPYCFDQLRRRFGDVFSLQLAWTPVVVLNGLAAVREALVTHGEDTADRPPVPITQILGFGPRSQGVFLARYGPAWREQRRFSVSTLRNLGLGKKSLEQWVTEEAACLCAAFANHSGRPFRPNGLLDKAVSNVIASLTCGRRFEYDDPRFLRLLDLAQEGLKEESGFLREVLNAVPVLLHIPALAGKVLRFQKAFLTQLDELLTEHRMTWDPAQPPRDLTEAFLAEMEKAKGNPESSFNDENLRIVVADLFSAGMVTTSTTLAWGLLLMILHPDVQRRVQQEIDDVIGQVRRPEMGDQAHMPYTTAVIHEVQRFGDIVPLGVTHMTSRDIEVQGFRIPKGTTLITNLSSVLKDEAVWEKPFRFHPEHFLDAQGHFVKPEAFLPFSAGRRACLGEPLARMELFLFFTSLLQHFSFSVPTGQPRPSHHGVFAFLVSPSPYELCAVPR
Outline: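 Read-out is luminescence from luciferin formed by CYP2D6 turnover of a proluciferin substrate, recorded as relative luminescence units. Reactions ran 1 h at room temperature after NADPH regeneration solution was added.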

[15] = target: Cytochrome P450 3A4 (Homo sapiens) (UniProt P08684); assay: Cytochrome P450 Family 3 Subfamily A Member 4 (CYP3A4) small molecule antagonists: luciferase reporter qHTS assay (AID 1671201); also: nearly all actives have a fitted effect of over 50% in size; also: potency is read from the fitted curve at half-maximal effect
Sequence of Cytochrome P450 3A4 (Homo sapiens) (P08684 whole entry, looked up): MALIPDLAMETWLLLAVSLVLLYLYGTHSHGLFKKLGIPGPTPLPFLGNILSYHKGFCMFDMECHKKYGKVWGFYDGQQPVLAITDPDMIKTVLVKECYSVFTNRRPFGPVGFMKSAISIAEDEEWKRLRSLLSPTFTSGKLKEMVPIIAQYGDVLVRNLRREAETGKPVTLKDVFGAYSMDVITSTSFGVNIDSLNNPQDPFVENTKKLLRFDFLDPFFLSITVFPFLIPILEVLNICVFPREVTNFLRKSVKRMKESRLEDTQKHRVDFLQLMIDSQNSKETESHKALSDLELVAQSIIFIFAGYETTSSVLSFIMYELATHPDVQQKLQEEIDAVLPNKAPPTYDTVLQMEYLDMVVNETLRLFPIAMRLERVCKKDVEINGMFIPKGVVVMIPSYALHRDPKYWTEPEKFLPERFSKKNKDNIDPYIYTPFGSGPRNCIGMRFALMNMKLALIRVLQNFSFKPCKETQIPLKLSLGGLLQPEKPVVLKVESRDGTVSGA
Outline: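 Room-temperature assay throughout: 10 min compound–enzyme/substrate preincubation, 1 h reaction after NADPH regeneration solution, 20 min detection. Luciferin formed from proluciferin substrate is quantified by luminescence.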
% is scaled to controls: 0 for no effect and ±100 for the full control effect.

CCOc1ccccc1O[C@H](c1ccccc1)[C@H]1CNCCO1
inactive: Potency [1] | Potency [2] | Potency [3] | Potency [4] | Potency [5] | max activation [6] -0.272% | Potency [7] | Potency [9] | Potency [10] | Potency [11] | Potency [12]
active: Potency [8] 22.4 µM

CCOC(=O)c1ccc(O)c(O)c1
inactive: Potency [13] | Potency [1] | Potency [2] | Potency [3] | Potency [4] | Potency [5] | Potency [14] | Potency [9] | Potency [10] | Potency [12] | Potency [15]
active: Potency [11] 27.5 µM

O=c1cc(-c2ccccc2)oc2cc(O)cc(O)c12
active: Potency [13] 54.5 µM | Potency [2] 61.1 µM | Potency [5] 48.6 µM
inactive: Potency [1] | Potency [3] | Potency [12]

COc1ccccc1NC(=O)c1cc2ccccc2cc1O
inactive: Potency [1] | Potency [3] | Potency [4] | Potency [14] | Potency [12]
active: Potency [5] 24.3 µM | Potency [9] 11.2 µM | Potency [10] 22.4 µM | Potency [11] 1.78 µM | Potency [15] 28.3 µM

CCC(=O)C1CC(C(C)C)CC=C1C (stereo not given)
active: Potency [5] 30.6 µM | Potency [9] 35.6 µM | Potency [11] 63.3 µM | Potency [15] 39.9 µM
inactive: Potency [13] | Potency [1] | Potency [2] | Potency [3] | Potency [12]

CC(=O)Nc1ccc(C)cc1C
inactive: Potency [13] | Potency [1] | Potency [2] | Potency [3] | Potency [5] | Potency [14] | Potency [10] | Potency [11] | Potency [12]

CCCCN(CCCC)C(C(N)=O)c1ccc(OC)cc1 (stereo not given)
active: Potency [5] 11.9 µM | Potency [14] 0.977 µM | Potency [9] 15.5 µM
inactive: Potency [13] | Potency [1] | Potency [2] | Potency [3] | Potency [4] | Potency [12]

Clc1ccc(Nc2nnc(Cc3ccncc3)c3ccccc23)cc1
active: Potency [5] 29.8 µM | Potency [8] 3.98 µM | Potency [14] 17.4 µM | Potency [9] 2.19 µM | Potency [10] 1.55 µM | Potency [11] 1.44 µM
inactive: Potency [1] | Potency [3] | max activation [6] 1.3% | Potency [7] | Potency [12]

O=[N+]([O-])c1cc(C2CCCCC2)c(O)c([N+](=O)[O-])c1
inactive: Potency [1] | Potency [3] | Potency [12] | Potency [15]
active: Potency [13] 4.31 µM | Potency [2] 7.67 µM | Potency [4] 15.3 µM | Potency [5] 8.61 µM | Potency [14] 31.6 µM | Potency [9] 39.8 µM | Potency [10] 8.91 µM

O=c1c(O)c(-c2ccc(O)cc2)oc2cc(O)cc(O)c12
inactive: Potency [1] | Potency [3] | Potency [12]
active: Potency [2] 60.9 µM | Potency [4] 60.9 µM

CC1(C)O[C@@H]2C[C@H]3[C@@H]4C[C@H](F)C5=CC(=O)C=C[C@]5(C)[C@H]4[C@@H](O)C[C@]3(C)[C@]2(C(=O)CO)O1
inactive: Potency [13] | Potency [1] | Potency [2] | Potency [3] | Potency [7] | Potency [8] | Potency [11] | Potency [12]
active: Potency [6] 8.91 µM | Potency [15] 4.9 µM

COc1cc(Nc2c(C#N)cnc3cc(OCCCN4CCN(C)CC4)c(OC)cc23)c(Cl)cc1Cl
inactive: Potency [3] | Potency [14] | Potency [9] | Potency [10] | Potency [11] | Potency [15]
active: Potency [13] 11.9 µM | Potency [1] 11.9 µM | Potency [2] 29.8 µM

O=[N+]([O-])c1ccc(O/N=C/c2cc(Br)c(O)c(Br)c2)c([N+](=O)[O-])c1
active: Potency [13] 30.5 µM | Potency [2] 15.3 µM | Potency [9] 79.3 µM | Potency [10] 9.98 µM
inactive: Potency [1] | Potency [3] | Potency [14] | Potency [11] | Potency [12] | Potency [15]

CCCCCC#CC(=O)OC
inactive: Potency [13] | Potency [1] | Potency [2] | Potency [3] | Potency [4] | Potency [5] | Potency [14] | Potency [9] | Potency [11] | Potency [12] | Potency [15]

CC(CC1c2ccccc2CCc2ccccc21)CN(C)C (stereo not given)
inactive: Potency [1] | Potency [3] | Potency [10] | Potency [11]
active: Potency [14] 0.977 µM | Potency [9] 8.71 µM

c1ccc2sc(SN(C3CCCCC3)C3CCCCC3)nc2c1
active: Potency [5] 17 µM | Potency [14] 1.25 µM | Potency [9] 7.87 µM
inactive: Potency [13] | Potency [1] | Potency [2] | Potency [3] | Potency [4] | Potency [12]

Cc1cc(C)c(N)cc1C
active: Potency [14] 22.4 µM | Potency [9] 7.94 µM | Potency [10] 35.5 µM | Potency [11] 0.708 µM | Potency [15] 35.5 µM
inactive: Potency [13] | Potency [1] | Potency [2] | Potency [3] | Potency [4] | Potency [12]

Cc1cscn1
inactive: Potency [13] | Potency [1] | Potency [2] | Potency [3] | Potency [4] | Potency [5] | Potency [14] | Potency [9] | Potency [10] | Potency [12] | Potency [15]

COc1ccccc1N1CCN(CCCCNC(=O)c2ccc(-c3ccc(C(C)=O)cc3)cc2)CC1
inactive: Potency [13] | Potency [1] | Potency [2] | Potency [3] | Potency [4] | max activation [6] -3.31% | Potency [7] | Potency [8] | Potency [9] | Potency [10] | Potency [11] | Potency [15]
active: Potency [14] 2.19 µM | Potency [12] 3.79 µM

CCC1CO1 (stereo not given)
inactive: Potency [13] | Potency [1] | Potency [2] | Potency [3] | Potency [4] | Potency [5] | Potency [14] | Potency [9] | Potency [10] | Potency [12] | Potency [15]

CC(=O)c1cc2ccccc2s1
inactive: Potency [13] | Potency [1] | Potency [3] | Potency [4] | Potency [5] | Potency [14] | Potency [9] | Potency [12]
active: Potency [11] 6.92 µM
